HUVEC tox TNFa = toxic to HUVEC cells under TNF alpha stimulation. HUVEC TNFalpha-stimulated, Hoechst cell count, imaging. cell count reduction, % at 2 µM. 93,000 tested, 0.17% active. AID 848;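 active = cell count reduction exceeding the screen mean by over 5 SD, scaled to untreated wells per plate, cut at about 78% in these data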;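 note: cells counted after 24 h of TNF alpha exposure following the 1 h pretreatment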
E-sel TNF inh = TNF alpha driven E-selectin expression inhibition; HUVEC TNFa-induced E-selectin immunofluorescence, high content; inhibition, % at 2 µM; 120,000 tested, 0.71% active;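 active = inhibition above the batch mean plus 3 SD, and confirmed as a hit on visual image review, cut at about 43% in these data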;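 note: 0% = TNF-stimulated DMSO wells and 100% = unstimulated control wells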
VCAM1 TNFa inh = reduces TNF alpha induced VCAM1 expression in HUVEC | HUVEC TNFa-induced VCAM-1 immunofluorescence, high-content imaging | inhibition, % at 2 µM | 95,000 tested, 0.48% active | AID 802;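 active = inhibition above the batch mean plus 3 SD, with images confirmed as a hit by eye, cut at about 37% in these data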;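 note: 0% = TNF-stimulated DMSO wells and 100% = unstimulated control wells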
F-actin modifier = alters cytoskeleton assembly in HUVEC cells; 91,000 tested, 0.18% active; AID 836; inhibition, % at 2 µM; HUVEC TNFa F-actin phalloidin imaging, high content;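 active = inhibition above the batch mean plus 3 SD and confirmed as a hit by visual image inspection, cut at about 30% in these data, passing the limit was not always enough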
* marks the source's active call; other numbers are inactive results; . = no result given. In the library only some 1.1% were active in any assay of this set; here they are far more common.

SMILES	HUVEC tox TNFa	E-sel TNF inh	VCAM1 TNFa inh	F-actin modifier
Cn1nnnc1SCC(=O)Nc1cccc([N+](=O)[O-])c1	.	76.3*	.	.
CCC1Sc2ccccc2N(CC(=O)NCc2ccc3c(c2)OCO3)C1=O (configuration not stated)	.	95.3*	.	.
CC(C)n1c(SCC(=O)Nc2nc3c(s2)CCCC3)nc2c1c(=O)n(C)c(=O)n2C	-13.7	99.8*	1.2	0.7
CCC(=O)Nc1cccc(C(=O)/C=C/c2cc(Br)ccc2OC)c1	5.2	46.2	68.8*	-23.6
O=C(Nc1nccs1)c1ccc(NC(=O)C2CC=CCC2C(=O)O)cc1 (configuration not stated)	.	6.7	.	.
COCCCNC(CC(=O)Nc1ccccc1C(=O)OC)C(=O)O (configuration not stated)	7.0	59.8*	-11.3	2.0
C/C=C/Cn1c(N2CCCCCC2)nc2c1c(=O)[nH]c(=O)n2C	3.4	74.1*	-9.2	13.3
C=C(C)C1CCC(C)=C1COC(=O)Nc1ccccc1 (configuration not stated)	-26.0	.	-3.7	24.3
COc1ccc(-c2nnc(SCC(=O)N3CCOCC3)o2)cc1OC	.	96.4*	.	.
CCCCN1C(=O)C2C3C=CC(C2C1=O)C1C2C(=O)N(CCCC)C(=O)C2C31 (configuration not stated)	.	71.8*	.	.
CC1Oc2ccccc2C=C1/C=C1/SC(N2CCOCC2)=NC1=O (configuration not stated)	12.6	-0.3	52.0*	-9.3
COc1ccc(CC(=O)NC2CC(C)(C)NC(C)(C)C2)cc1	-7.3	-0.4	-6.8	-0.5
c1ccc(Cc2nnc(-c3ccccc3)o2)cc1	4.5	-7.5	-5.5	2.4
Cc1cccc(NC(=O)c2ccccn2)c1C	-33.3	0.3	4.9	7.6
Cc1sc2c(c1C)c(=O)nc1scc(C)n12	-12.0	8.3	-15.1	7.8
COc1ccccc1-n1c(=O)c2c3c(sc2n2c(=S)[nH]nc12)CCC3	.	6.0	.	.
Cc1ccc(C)n1-c1cccc(NC(=O)c2ccccc2)c1	.	92.7*	.	.
O=C(Cc1ccccc1)NCCC1=CCCCC1	.	-4.9	.	.
Cc1ccc(OCc2nnc(N)s2)cc1	.	7.7	.	.
Cc1n[nH]c(=O)nc1NCc1ccccc1	76.8	.	88.9*	-6.5
O=[N+]([O-])c1ccc(Cl)cc1Sc1nc2ccccc2o1	1.9	19.5	8.7	23.3
Cc1cc(C(=O)NN=C2C3CC4CC(C3)CC2C4)c2ccccc2n1	26.6	-3.4	52.3*	-46.7
CN(C)S(=O)(=O)Oc1cccc(C(=O)Nc2ccc([N+](=O)[O-])cc2)c1	.	28.6	.	.
Cc1ccc(CC2S/C(=C(/C#N)C(=O)NCc3ccco3)N(c3ccccc3)C2=O)cc1 (configuration not stated)	-1.7	13.1	-6.1	63.4*
CCOC(=O)C1CCCN(c2ncnc3c2cnn3-c2ccc(OC)cc2)C1 (configuration not stated)	-38.9	.	-19.1	-19.1
SMILES	HUVEC tox TNFa	E-sel TNF inh	VCAM1 TNFa inh	F-actin modifier
O=S(=O)(/C(=C/c1ccc(C(F)(F)F)cc1)c1nc2ccccc2[nH]1)c1ccccc1	.	98.9*	.	.
CC(C)C(=O)NS(=O)(=O)c1ccc(N)cc1	-16.3	27.6	19.4	10.7
CN(C(=O)COC(=O)C1c2ccccc2Oc2ccccc21)C1CCS(=O)(=O)C1 (configuration not stated)	-21.2	.	-0.3	-4.7
O=C(c1ccccc1C(=O)N1CCN(c2ccccc2F)CC1)N1CCN(c2ccccc2F)CC1	.	-8.6	.	.
CCN(CC)CCNC(=O)CS(=O)Cc1nc(-c2ccccc2Cl)oc1C (configuration not stated)	-5.4	70.9*	-12.9	-8.8
Cc1nonc1NC(=O)CSc1nc(C2CCCCC2)nc2ccccc12	0.0	8.1	24.5	82.7*
OC1(c2cccc(C(F)(F)F)c2)CCN(c2ncnc3c2[nH]c2ccc(F)cc23)CC1	-11.1	.	54.2*	7.1
Cc1ccc(CNC(=O)CCNC(=O)c2ccco2)cc1	2.9	0.6	3.6	-4.3
C=CCn1c(SCCOc2ccc(OC)cc2)nnc1C(C)NC(=O)c1ccc(OC)cc1 (configuration not stated)	38.0	11.0	-18.3	-25.3
CC(C)CCNC(=O)c1ccc(-c2ccccc2)cc1	.	-38.0	.	.
CC(C)Cc1nnc(NS(C)(=O)=O)s1	2.1	52.4*	-3.1	15.9
O=C(NCc1ccccc1)N1CCN(c2ccc(Cl)c(Cl)c2)CC1	-12.8	71.1*	4.3	-29.4
CCNc1nc(OC)nc(SCC(N)=O)n1	4.8	17.7	-9.0	-1.2
O=C(Nc1cccnc1)c1ccccc1O	-14.4	-3.0	9.5	8.7
O=C(OCn1ncc(Br)c(Br)c1=O)c1ccc(F)cc1	28.2	89.8*	80.7*	-6.7
C1=C(c2ccc(-c3ccccc3)cc2)Nc2ncnn2C1c1ccco1 (configuration not stated)	0.8	64.5*	-2.2	1.6
COc1cc(C(C)=O)ccc1OCC(=O)c1cc(C)n(C2CC2)c1C	-21.3	.	35.3	13.8
O=C(Nc1ccc2nsnc2c1)c1ccc2c(c1)OCO2	28.7	99.9*	29.1	11.6
COC(=O)c1ccccc1N1C(=O)[C@@H]2C(c3ccc(F)cc3)=NO[C@@H]2C1=O	-8.3	67.5*	-4.9	25.7
Cn1ccnc1SCC(=O)Nc1cccc([N+](=O)[O-])c1	.	-17.1	.	.
Cc1ccc(-n2c(=O)c3c4c(sc3n(Cc3cc(=O)n5ccccc5n3)c2=O)CCC4)cc1C	.	89.8*	.	.
COC(=O)c1nnn(-c2ccc(Cl)c(Cl)c2)c1C(=O)OC	.	73.3*	.	.
O=C(NC(=O)c1cccc(OC(F)(F)C(F)F)c1)OC1CCS(=O)(=O)C1 (configuration not stated)	.	54.0*	.	.
O=c1c2c(n3nnnc3n1-c1ccccc1)-c1ccccc1CC21CCCC1	-28.3	99.9*	-3.1	-17.0
COc1ccc(C(=O)C(CO)Oc2ccccc2OC)cc1OC (configuration not stated)	-29.0	73.4*	5.3	2.9
SMILES	HUVEC tox TNFa	E-sel TNF inh	VCAM1 TNFa inh	F-actin modifier
CCCCOC(=O)CCn1c(=S)oc2ccccc21	0.0	66.4*	-4.7	-54.9
O=C(O)/C=C/c1ccc2ccccc2n1	-5.9	85.0*	3.4	-5.2
C=CCc1cccc(C2Nc3ccccc3C(=O)N2O)c1O (configuration not stated)	-20.5	62.1*	-0.7	-27.5
CCOC(=O)C1=C(c2ccccc2)OC(N)=C(C#N)C1c1ccco1 (configuration not stated)	67.8	-7.8	68.6*	33.1
COc1cc(/C=C(/C#N)C(=O)NCCc2c[nH]c3ccccc23)ccc1OCc1ccccc1F	36.0	-12.2	36.8*	-0.4
COC(=O)c1cc(NC(=O)CC2NC3CCCCC3NC2=O)cc(C(=O)OC)c1 (configuration not stated)	4.5	-7.5	7.7	-11.5
CC1=NNC(=O)/C1=C\c1cn(-c2ccccc2)nc1-c1ccc(Cl)cc1	84.2*	17.0	99.2*	16.4
COc1ccc2[nH]c(=O)c(CN(C)C(=O)c3ccncc3)cc2c1	-18.7	.	9.7	22.0
CCn1c2ccccc2c2nnc(SCC(=O)N3CC(C)OC(C)C3)nc21 (configuration not stated)	-7.5	0.1	-23.4	-17.3

Source: PubChem (Columbia University Molecular Screening Center)
